Test results as given in PubChem BioAssay (NCI).
This is part of a sample that, as a whole, favours compounds with a hit. Of some 83,000 tested, about 20% had one in any assay.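 Cell lines were cultured in 96-well plates, exposed to a single compound concentration, and assessed for percent growth 48 hours later.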 A number with no mark means an inactive call. Activity calls are given as the source filed them. How the source made its calls: active means growth percent below 10; inactive means the rest.

What follows are molecules tested on HOP-92 NSCLC (assay: NCI-60 one-dose screen, 48 h (100 = growth as untreated, 0 = no growth, -100 = all killed)). Settings: 10 µM unless noted.
For `CS(=O)(=O)c1ccc(/C(=N/NC(N)=S)c2ccc(F)cc2)cc1`, the growth was 112%. Molecule `CC1(C)CC[C@]2(CO)CC[C@]3(C)C(=CC[C@@H]4[C@@]5(C)CCNCC(C)(C)[C@@H]5CC[C@]43C)[C@@H]2C1` has a growth of 64.2%. `C=C(CNCCc1ccc(O)cc1)[C@@H]1CC[C@]2(CO)CC[C@]3(C)[C@H](CC[C@@H]4[C@@]5(C)CCC(N)C(C)(C)[C@@H]5CC[C@]43C)[C@@H]12` (stereo not given in full) was tested, and the growth was -78.8% (active). `C(=N\Nc1nnc2n1N=C(c1ccccc1)CS2)/c1ccc(OCc2ccccc2)cc1` was tested, and the growth was 110%. In the case of `O=C(/C=C\c1ccc(O)c(O)c1)c1ccccc1O`, the growth is reported as 55.6%. For `COc1ccc(/C=C2/CCc3cc4ccc(OC)cc4[o+]c32)c(O)c1`, the growth was 56.1%. Work on `Cc1ccc(-c2nnc(SCc3nc(N)nc(Nc4ccccc4F)n3)n2-c2ccccc2)cc1` yielded a growth of 67.3%. Work on `O=C(Nc1cccc(Cl)c1)Oc1c(Cl)c(Cl)c(Cl)c(Cl)c1Cl` yielded a growth of 58.7%. `COc1ccc(-c2csc(NC(=O)CSc3nc(C)cc(=O)[nH]3)n2)cc1` gave a growth of 95.5%. In the case of `Cc1c(C)c2c(c(C)c1OC(=O)CCC(=O)[O-])CCC(C)(CCCCCCCCCCC[P+](c1ccccc1)(c1ccccc1)c1ccccc1)O2` (stereo not given), the growth is reported as -82.7% (active). With `CCN(CC)CCCNC(=O)c1c2c(n3ccccc13)C(=O)c1ncccc1C2=O` the growth was -47.1% (active). For `O=C(/C=C/c1ccc([N+](=O)[O-])cc1)c1cccc(Nc2nc(Nc3ccccc3)nc(Nc3ccccc3)n2)c1`, the growth was -2.76% (active). `CN1CC(c2ccccc2)C(C(=O)c2ccc(Br)cc2)C12C(=O)Nc1ccccc12` (stereo not given) gave a growth of 86.3%. For `COCCNC(=O)Cc1cc(-c2ccc(Cl)cc2)n(-c2ccccc2)c1C`, the growth was 78.8%. With `CNc1nc2ncc(-c3c(C)noc3C)cc2n1Cc1ccccc1` the growth was 7.09% (active). `CC1(C)CC[C@]2(CO)CC[C@]3(C)[C@H](CC[C@@H]4[C@@]5(C)CC[C@H](O)C(C)(C)[C@@H]5CC[C@]43C)[C@H]2[C@H]1O` gave a growth of 105%. Molecule `COC(=O)[C@@H](Cc1c[nH]c2ccccc12)NC[C@@H](O)CN1C(=O)/C(=C\c2cc(OC)c(OC)c(OC)c2)c2ccccc21` has a growth of 68%. In the case of `CCc1ccc(Cc2cnc(NC(=O)c3cc(C)oc3C)s2)cc1`, the growth is reported as 45%. With `CN1CCN(CC(=O)N(C)c2ccc(N=C(c3ccccc3)c3c(O)[nH]c4ccc([N+](=O)[O-])cc34)cc2)CC1` the growth was 87.9%. `COc1cc2c(c(OC)c1OC)CCC(c1cccc(NC(=O)c3cccc(Cl)c3)c1)O2` (stereo not given) showed a growth of 83.1%. Work on `O=C1C2C(c3cccs3)C=C(c3ccc(Cl)cc3)N2C(=S)N1c1ccccc1` (stereo not given) yielded a growth of 97.2%. In the case of `CCN1CCN(c2cc(C(=O)Nc3cccc(Nc4ccc5c(OC)cccc5n4)c3)cc(C(F)(F)F)c2)CC1`, the growth is reported as -3.85% (active). Work on `CCCNNC(=O)c1ccc(CNC(=O)/C=C/c2ccccc2)cc1` yielded a growth of 25.6% [2.5 µM]. `CC(=O)Oc1ccccc1C(=O)N(Cc1ccc2c(Cl)cc(Cl)c(O)c2n1)c1ccccc1` showed a growth of 61.6%. For `CN(C)c1ccc(/C=N/NC(=O)CSc2nc3sc4c(c3c(=O)n2-c2ccccc2)CCCCC4)cc1`, the growth was 50.3%. `N#Cc1nn(-c2ccccn2)c(N)c1C#N` showed a growth of 101%. With `CC(Cc1cccc2ccccc12)C(N)=O` (stereo not given) the growth was 81.1%. With `Cc1nc2ccccc2c(/C=C/c2ccc(Br)cc2)c1C(=O)/C=C/c1ccccc1` the growth was 53.1%. With `c1ccc2[nH]c(-c3ccc(-c4nccc5c4[nH]c4ccccc45)cc3)nc2c1` the growth was 92.4%. With `Cc1[nH]c(C(=O)Nc2ccc(C(N)=O)cc2OC(C)C)c(Cl)c1Cl` the growth was 73.3%. In the case of `C/C=C(/C)C(=O)O[C@@H]1CC(C)(C)CC2C34OC(=O)[C@@]21CC[C@@]3(C)[C@]1(C)CCC2C(C)(C)C(=O)CC[C@]2(C)C1C[C@@H]4O` (stereo not given in full), the growth is reported as 2.1% (active). Work on `C=C(C[n+]1ccccc1)[C@@H]1CC[C@]2(C(=O)OC)CC[C@]3(C)[C@H](CC[C@@H]4[C@@]5(C)CCC(=O)C(C)(C)[C@@H]5CC[C@]43C)[C@@H]12` yielded a growth of 67.4%. `COC(=O)c1c(C(=O)OC)c2ccc3c4ncccc4ccc3n2c1C(=O)c1ccc(C)cc1` gave a growth of 91.7%. In the case of `O=C1c2ccccc2-c2c1c1ccncc1c(=O)n2CCCn1ccnc1`, the growth is reported as 78.5%. Molecule `O=C1Nc2ccccc2/C1=C/c1cccn1CCCCCCn1c2ccccc2c(=O)c2ccccc21` has a growth of 56.4%. Molecule `O=C(Nc1ccccc1CNc1nc(Nc2ccc(OCCN3CCCC3)cc2)ncc1Cl)NC1CCCCC1` has a growth of 65.5%. In the case of `CSc1nc(CC(C)C)c(C#N)c(=O)n1C`, the growth is reported as 8.54% (active). In the case of `CS(=O)(=O)Nc1cc(-c2ccc3ncnc(Nc4cccc(Cl)c4)c3c2)cnc1Cl`, the growth is reported as -22.5% (active). For `N#Cc1c(-c2ccc(Cl)cc2)nc(NN=Cc2cccc(Cl)c2)nc1N1CCOCC1`, the growth was 89.3%. `CNC1=C([N+](=O)[O-])C(c2ccc(OC)cc2)C(C#N)=C(c2ccc[nH]2)O1` (stereo not given) showed a growth of 96.2%.
